Values joined by “and” are separate entries in the source; they are usually repeats but may differ in a detail not shown here. Equal entries are not always repeated. Records with an inconclusive call do not appear. Where a structure was tested more than once in an assay, its records may differ in their call. Active and inactive are the calls of the source. Calls follow the shape of the dose curve; as a rule, active = well fitted curve in the direction sought with a large enough effect; inconclusive = small, poorly fitted or top-dose-only effect, or another doubt; inactive = no such curve, though single readings can be large; an effect the other way counts as inactive or inconclusive. Non-standard residues stand in square brackets, D forms with d. Residues, ends and D or L forms follow the SMILES beside them. *: point of attachment. Sta = CC(C)C[C@H](N)[C@@H](O)CC(=O)O; Isovaleryl = CC(C)CC(=O)*

Test [1] has as its target Glutathione peroxidase 1 (Homo sapiens) (UniProt P07203). The experiment in a line: Primary qHTS Assay for Inhibitors of Recombinant Selenoprotein Glutathione Peroxidase 1 (GPX1) (AID 1845191). Also: nearly all actives have a fitted effect of over 65% in size. Also: potency is read from the fitted curve at half-maximal effect. The method, boiled down:
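NADPH consumption tracked by fluorescence at 340/450 nm between t=0 and t=15 min, room temperature. Final mix: 10 nM GPX1, 100 nM glutathione reductase, 1 mM GSH, 0.5 mM NADPH, 0.5 mM cumene hydroperoxide, 0.01% BSA; 30 min compound–enzyme preincubation.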

In test [2] the target is Luciferin 4-monooxygenase (Photinus pyralis) (UniProt P08659). The test is described as follows: Primary firefly luciferase (FLuc) qHTS assay for identification of artifact compounds. (AID 1845220). Also: nearly all actives have a fitted effect of over 60% in size. A digest of the protocol:
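Cell-free, 1536-well qHTS. Buffer pH 7.6 with 0.01% Tween-20 and 0.05% BSA; 10 uM D-luciferin, 10 uM ATP; 10 nM P. pyralis luciferase; luminescence after 5 min.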

Test [3] can be described thus: Primary fluorescence-based thiol-reactive (MSTI) qHTS assay for identification of artifact compounds. (AID 1845221). Also: nearly all actives have a fitted effect of over 65% in size. Also: potency is read from the fitted curve at half-maximal effect. The method, boiled down: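 One-hour, room-temperature, dark incubation of compound with 4 uM MSTI in PBS (pH 7.4, 2% DMSO) precedes a fluorescence read at 525 nm excitation, 598 nm emission; Hill-equation fitting yields concentration-response values.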

The test system of test [4] is Nanoluciferase (engineered Oplophorus gracilirostris luciferase). The experiment in a line: Primary Nanoluciferase (NLuc) qHTS assay for identification of artifact compounds. (AID 1845222). The method, boiled down:
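Compounds are pinned into diluted (1:55) conditioned medium of NLuc-expressing S16 cells and held 15 min at room temperature protected from light. Nano-Glo substrate follows, and luminescence is read 5 min later.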
Background: Quantitative high-throughput screening tests each substance at several concentrations.

Test [5] in a line: Primary redox qHTS assay for identification of artifact compounds. (AID 1845223). The method, boiled down:
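Redox-cycling detection via DTT (250 uM final) oxidation coupled to Amplex Red (25 uM)/HRP (250 mU/mL) in HBSS. 15 min preincubation plus 30 min after DTT, room temperature. Ex/Em 525/598 nm; 4-parameter Hill fit against DMSO and 10 uM DA3003.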

Test [6] is described as follows: Quantitative High-Throughput drug screen in 47 multiple myeloma cell lines against the NCATS MIPE library collection: FR4_PLB cell viability assay (AID 1918924; also: nearly all actives have a fitted effect of over 35% in size). The method, boiled down:
(§1)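 Myeloma cells (500 per well) were exposed to MIPE 4.0 compounds by pin transfer and incubated 48 hours at 37C, 5% CO2. Viability was read as ATP by CellTiter-Glo luminescence, normalised to DMSO (100%) and media-only (0%) wells.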

The nature of test [7]: Quantitative High-Throughput drug screen in 47 multiple myeloma cell lines against the NCATS MIPE library collection: Delta47_JCRB cell viability assay (AID 1918925; also: nearly all actives have a fitted effect of over 45% in size). A digest of the protocol: as §1
Test [8] can be described thus: Quantitative High-Throughput drug screen in 47 multiple myeloma cell lines against the NCATS MIPE library collection: EJM_DSMZ cell viability assay (AID 1918926; also: nearly all actives have a fitted effect of over 30% in size). The method, boiled down:
as §1

Test [9] can be described thus: Quantitative High-Throughput drug screen in 47 multiple myeloma cell lines against the NCATS MIPE library collection: AMO1_DSMZ cell viability assay (AID 1918927; also: nearly all actives have a fitted effect of over 30% in size; also: potency is read from the fitted curve at half-maximal effect). The method, boiled down:
as §1

Test [10] in a line: Quantitative High-Throughput drug screen in 47 multiple myeloma cell lines against the NCATS MIPE library collection: ARD_JJKsccE7 cell viability assay (AID 1918929; also: potency is read from the fitted curve at half-maximal effect). A digest of the protocol: as §1
The nature of test [11]: Quantitative High-Throughput drug screen in 47 multiple myeloma cell lines against the NCATS MIPE library collection: Karpas620_DSMZ cell viability assay (AID 1918959). Also: nearly all actives have a fitted effect of over 30% in size. Also: potency is read from the fitted curve at half-maximal effect. The method, boiled down:
as §1

The nature of test [12]: Quantitative High-Throughput drug screen in 47 multiple myeloma cell lines against the NCATS MIPE library collection: Karpas417_ECACC cell viability assay (AID 1918961). The settings on record: Karpas417 myeloma viability, CellTiter-Glo ATP luminescence, 48 h; viability (% of DMSO): at 45.8 µM (top of the series). A digest of the protocol:
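CellTiter-Glo ATP luminescence gave viability after 48 h compound treatment at 37C of 500 multiple myeloma cells per well. Normalisation used DMSO-only wells as 100% and media-only wells as 0% viability; primary qHTS of approved and investigational drugs.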
On the technique in general: In ATP-based viability assays light output follows the ATP content of the culture.

Test [13] can be described thus: Quantitative High-Throughput drug screen in 47 multiple myeloma cell lines against the NCATS MIPE library collection: ARP1_JJKsccF8 cell viability assay (AID 1918928; also: nearly all actives have a fitted effect of over 40% in size). The method, boiled down:
(§2)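 Viability screen: myeloma cells (500/well) incubated 48 h at 37 °C, humidified 5% CO2, with pinned library compounds; CellTiter-Glo added, luminescence read; DMSO wells set 100%, medium-only wells 0%.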

Test [14] is described as follows: Quantitative High-Throughput drug screen in 47 multiple myeloma cell lines against the NCATS MIPE library collection: JIM3_ECACC cell viability assay (AID 1918963; also: nearly all actives have a fitted effect of over 35% in size). A digest of the protocol: as §1
A short description of test [15]: Quantitative High-Throughput drug screen in 47 multiple myeloma cell lines against the NCATS MIPE library collection: KMM1_JCRB cell viability assay (AID 1918960). Also: nearly all actives have a fitted effect of over 30% in size. Also: potency is read from the fitted curve at half-maximal effect. The method, boiled down: as §2
Test [16] can be described thus: Quantitative High-Throughput drug screen in 47 multiple myeloma cell lines against the NCATS MIPE library collection: JIM1_ECACC cell viability assay (AID 1918964). The method, boiled down: as §1
In test [17] the target is Phospholipid hydroperoxide glutathione peroxidase GPX4 (Homo sapiens) (UniProt P36969). The experiment in a line: Primary qHTS Assay for Inhibitors of Recombinant Selenoprotein Glutathione Peroxidase 4 (GPX4) (AID 1845192). Also: nearly all actives have a fitted effect of over 65% in size. The method, boiled down:
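NADPH consumption followed by fluorescence at 340/450 nm, t=0 and after 15 min at room temperature. Reaction started with cumene hydroperoxide (0.5 mM final) after 30 min compound–GPX4 preincubation; final 200 nM GPX4, 100 nM GR, 1 mM GSH, 0.5 mM NADPH.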

Sequence of Glutathione peroxidase 1 (Homo sapiens) (P07203 whole entry, looked up): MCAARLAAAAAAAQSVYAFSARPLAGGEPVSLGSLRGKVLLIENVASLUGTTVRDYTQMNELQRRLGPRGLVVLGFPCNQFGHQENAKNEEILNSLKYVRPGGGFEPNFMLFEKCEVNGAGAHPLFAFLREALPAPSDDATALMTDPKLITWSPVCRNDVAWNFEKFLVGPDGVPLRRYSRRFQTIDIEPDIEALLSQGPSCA
Sequence of Phospholipid hydroperoxide glutathione peroxidase GPX4 (Homo sapiens) (P36969 whole entry, looked up): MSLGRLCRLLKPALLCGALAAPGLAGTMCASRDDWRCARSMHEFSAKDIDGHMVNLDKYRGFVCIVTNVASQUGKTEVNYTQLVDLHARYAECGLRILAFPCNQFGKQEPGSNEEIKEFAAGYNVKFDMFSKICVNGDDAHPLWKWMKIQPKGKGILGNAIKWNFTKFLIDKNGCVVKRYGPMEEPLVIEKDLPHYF

For `COCCCOc1ccnc(CS(=O)c2nc3ccccc3[nH]2)c1C` (centres undefined), the Potency entry in test [1] is “inactive and 14.3 µM (active)”. Moreover, the Potency result in test [2], in test [3], in [6], in test [7], in [8] and in [9] was “inactive” in each case. The Potency result in [10], in [11] and in test [12] was “inactive” in each case. In addition, the call in test [4] and in test [5] was inactive.
As for `c1ccc2[nH]c(-c3cscn3)nc2c1`, the Potency result in test [1], in [7], in test [9], in [13], in test [10] and in test [14] was “inactive” throughout.
For the compound `COc1c(O)cc2c(c1O)[C@@H]1O[C@H](CO)[C@@H](O)[C@H](O)[C@H]1OC2=O`, the Potency entry in test [1], in test [2], in [6], in [8], in [9] and in test [11] was “inactive” each time. The Potency result in test [15], in test [12] and in test [16] was “inactive” in each case. The Potency in test [3] is 11.7 µM (active). Also, the result in test [4] and in test [5] was inactive.
Consider `CC(C)Oc1ccc2c(=O)c(-c3ccccc3)coc2c1`, for which the Potency entry in test [1], in test [17], in test [7], in test [8], in test [9] and in test [10] was “inactive” in each case. In test [16], the Potency result is “inactive”.
With `Cc1nccn1CC1CCc2c(c3ccccc3n2C)C1=O` (centres undefined), the Potency result in [1], in [2], in test [3], in test [6], in test [8] and in [10] was “inactive” in each case. Further, the call in test [4] and in [5] was inactive.
`Cc1nc(Nc2ncc(C(=O)Nc3c(C)cccc3Cl)s2)cc(N2CCN(CCO)CC2)n1`: the Potency entry in test [1], in [2] and in test [3] was “inactive” throughout. In addition, the result in test [4] and in test [5] was inactive. The Potency is 2.64 µM (active) in test [9], 2.35 µM (active) in test [10], 16.6 µM (active) in [11] and 1.05 µM (active) in test [15].
For the compound `CC(C)CC(=O)N[C@H](C(=O)N[C@H](C(=O)N[C@@H](CC(C)C)[C@@H](O)CC(=O)N[C@@H](C)C(=O)N[C@@H](CC(C)C)[C@@H](O)CC(=O)O)C(C)C)C(C)C` (Isovaleryl-VV[Sta]A[Sta]-OH), the Potency result in [1], in test [17], in [6], in test [8], in test [13] and in [10] was “inactive” throughout. Also, the Potency result in test [11], in test [15], in test [12], in test [14] and in test [16] was “inactive” in each case.
On to `CN(C)C(=O)COC(=O)Cc1ccc(OC(=O)c2ccc(N=C(N)N)cc2)cc1`, for which the Potency entry in test [1], in test [17], in test [6] and in [13] was “inactive” throughout. For the same compound, in test [11], the Potency is 7.43 µM (active).
On to `CC(C)(S)[C@@H](N)C(=O)O`, for which, in test [1], the outcome was “inactive [at 4.49 µM]”. Moreover, the Potency result in test [6], in test [8], in test [9], in test [13], in [10] and in test [11] was “inactive” each time. In addition, the Potency result in test [14] and in test [16] was “inactive” in each case.

The values are drawn from PubChem BioAssay (NCATS).
